Reference: ChEMBL document CHEMBL1961873, “Compounds: GSK PKIS; Assays: Nanosyn kinase panel” (2012)

What was measured:
[1] = biological target: Sphingosine kinase 1 (Homo sapiens) (UniProt Q9NYA1); conditions: at 1 µM;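 also: mean SPHK1 inhibition value reported from the GSK PKIS kinase panel screen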
[2] = biological target: T1, Sphingosine kinase 2 (Homo sapiens) (UniProt Q9NRA0); conditions: at 0.1 µM
T1 sequence (whole entry): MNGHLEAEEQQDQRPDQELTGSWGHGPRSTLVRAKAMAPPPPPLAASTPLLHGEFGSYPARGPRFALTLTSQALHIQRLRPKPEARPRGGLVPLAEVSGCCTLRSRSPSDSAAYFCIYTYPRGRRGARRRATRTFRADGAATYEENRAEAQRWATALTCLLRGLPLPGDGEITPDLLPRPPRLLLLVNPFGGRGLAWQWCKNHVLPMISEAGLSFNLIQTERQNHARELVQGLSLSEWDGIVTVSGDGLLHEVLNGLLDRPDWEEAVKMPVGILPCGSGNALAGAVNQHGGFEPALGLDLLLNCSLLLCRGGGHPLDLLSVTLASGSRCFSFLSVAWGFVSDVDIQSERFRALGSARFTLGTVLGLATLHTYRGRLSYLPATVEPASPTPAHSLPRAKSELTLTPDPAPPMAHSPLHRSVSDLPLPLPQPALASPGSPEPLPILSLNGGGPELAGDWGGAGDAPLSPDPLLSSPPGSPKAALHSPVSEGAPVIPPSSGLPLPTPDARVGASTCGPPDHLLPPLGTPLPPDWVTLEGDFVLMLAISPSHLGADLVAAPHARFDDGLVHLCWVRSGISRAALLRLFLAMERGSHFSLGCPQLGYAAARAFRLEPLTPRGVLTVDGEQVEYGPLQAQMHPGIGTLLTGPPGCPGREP

[3] = biological target: T1, Sphingosine kinase 2 (Homo sapiens); conditions: at 1 µM
[4] = biological target: Casein kinase II subunit alpha (Homo sapiens) (UniProt P68400); conditions: at 0.1 µM
[5] = biological target: Casein kinase II subunit alpha (Homo sapiens) (UniProt P68400); conditions: at 1 µM
[6] = biological target: T2, Inhibitor of nuclear factor kappa-B kinase subunit alpha (Homo sapiens) (UniProt O15111); conditions: at 0.1 µM
T2 sequence (whole entry): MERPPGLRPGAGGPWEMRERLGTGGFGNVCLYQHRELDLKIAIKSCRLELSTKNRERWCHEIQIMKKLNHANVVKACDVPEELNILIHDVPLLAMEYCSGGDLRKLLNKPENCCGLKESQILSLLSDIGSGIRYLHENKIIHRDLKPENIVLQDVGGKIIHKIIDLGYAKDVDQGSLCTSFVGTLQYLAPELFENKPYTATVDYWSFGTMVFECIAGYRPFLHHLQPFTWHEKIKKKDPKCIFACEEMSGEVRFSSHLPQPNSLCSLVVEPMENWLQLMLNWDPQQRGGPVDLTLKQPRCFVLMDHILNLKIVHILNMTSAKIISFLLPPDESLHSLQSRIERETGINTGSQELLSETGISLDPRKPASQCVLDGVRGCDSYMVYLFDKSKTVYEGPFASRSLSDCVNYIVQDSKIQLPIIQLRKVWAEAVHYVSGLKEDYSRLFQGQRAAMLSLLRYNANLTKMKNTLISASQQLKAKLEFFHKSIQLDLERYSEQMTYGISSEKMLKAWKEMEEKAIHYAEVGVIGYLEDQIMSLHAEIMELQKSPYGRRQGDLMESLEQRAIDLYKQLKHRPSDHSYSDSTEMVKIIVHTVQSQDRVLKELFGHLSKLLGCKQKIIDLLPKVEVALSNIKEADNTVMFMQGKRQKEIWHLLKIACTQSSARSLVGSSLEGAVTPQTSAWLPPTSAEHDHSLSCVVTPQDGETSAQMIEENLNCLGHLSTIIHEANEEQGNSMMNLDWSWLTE

[7] = biological target: T2, Inhibitor of nuclear factor kappa-B kinase subunit alpha (Homo sapiens); conditions: at 1 µM
[8] = biological target: T3, Inhibitor of nuclear factor kappa-B kinase subunit beta (Homo sapiens) (UniProt O14920); conditions: at 0.1 µM
T3 sequence (whole entry): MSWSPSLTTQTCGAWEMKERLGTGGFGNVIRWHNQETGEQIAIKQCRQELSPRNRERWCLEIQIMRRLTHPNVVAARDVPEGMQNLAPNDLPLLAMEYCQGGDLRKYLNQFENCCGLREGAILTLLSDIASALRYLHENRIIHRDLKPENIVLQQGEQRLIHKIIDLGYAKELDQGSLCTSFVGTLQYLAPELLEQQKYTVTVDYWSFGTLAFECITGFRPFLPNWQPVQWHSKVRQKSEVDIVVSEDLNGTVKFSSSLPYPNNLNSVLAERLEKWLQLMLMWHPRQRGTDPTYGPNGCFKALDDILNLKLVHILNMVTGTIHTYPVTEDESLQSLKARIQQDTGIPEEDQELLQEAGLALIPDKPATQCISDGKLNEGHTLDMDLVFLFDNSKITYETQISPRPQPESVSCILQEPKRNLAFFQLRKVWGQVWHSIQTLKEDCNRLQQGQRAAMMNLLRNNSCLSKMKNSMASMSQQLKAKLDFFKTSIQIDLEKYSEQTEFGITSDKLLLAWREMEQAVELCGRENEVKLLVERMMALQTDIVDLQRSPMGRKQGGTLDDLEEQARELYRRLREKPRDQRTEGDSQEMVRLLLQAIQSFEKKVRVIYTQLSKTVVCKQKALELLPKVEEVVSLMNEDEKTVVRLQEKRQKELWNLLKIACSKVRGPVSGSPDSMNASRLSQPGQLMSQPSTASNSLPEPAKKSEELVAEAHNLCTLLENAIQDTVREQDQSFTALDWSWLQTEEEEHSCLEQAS

[9] = biological target: T3, Inhibitor of nuclear factor kappa-B kinase subunit beta (Homo sapiens); conditions: at 1 µM
[10] = biological target: T4, Inhibitor of nuclear factor kappa-B kinase subunit epsilon (Homo sapiens) (UniProt Q14164); conditions: at 0.1 µM
T4 sequence (whole entry): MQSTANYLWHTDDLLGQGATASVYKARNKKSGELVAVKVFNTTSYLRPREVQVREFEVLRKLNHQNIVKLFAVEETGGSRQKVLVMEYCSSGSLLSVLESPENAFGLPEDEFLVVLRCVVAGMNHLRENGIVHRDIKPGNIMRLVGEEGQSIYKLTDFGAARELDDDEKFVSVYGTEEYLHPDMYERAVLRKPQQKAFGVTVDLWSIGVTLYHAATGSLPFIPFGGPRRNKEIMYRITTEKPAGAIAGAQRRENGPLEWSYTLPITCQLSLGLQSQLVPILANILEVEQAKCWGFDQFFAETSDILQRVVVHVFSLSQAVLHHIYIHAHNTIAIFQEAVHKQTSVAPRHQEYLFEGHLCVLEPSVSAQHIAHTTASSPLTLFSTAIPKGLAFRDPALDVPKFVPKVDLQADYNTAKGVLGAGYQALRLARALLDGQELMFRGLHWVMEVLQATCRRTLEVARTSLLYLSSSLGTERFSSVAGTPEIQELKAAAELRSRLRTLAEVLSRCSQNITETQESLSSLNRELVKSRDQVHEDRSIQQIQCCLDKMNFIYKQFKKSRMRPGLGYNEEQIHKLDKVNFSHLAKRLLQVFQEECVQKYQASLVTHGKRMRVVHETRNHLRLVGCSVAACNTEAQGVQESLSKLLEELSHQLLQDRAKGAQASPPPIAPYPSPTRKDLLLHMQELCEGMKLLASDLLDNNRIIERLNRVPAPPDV

[11] = biological target: T4, Inhibitor of nuclear factor kappa-B kinase subunit epsilon (Homo sapiens); conditions: at 1 µM
[12] = biological target: T5, Serine/threonine-protein kinase Nek1 (Homo sapiens) (UniProt Q96PY6); conditions: at 0.1 µM
T5 sequence (whole entry): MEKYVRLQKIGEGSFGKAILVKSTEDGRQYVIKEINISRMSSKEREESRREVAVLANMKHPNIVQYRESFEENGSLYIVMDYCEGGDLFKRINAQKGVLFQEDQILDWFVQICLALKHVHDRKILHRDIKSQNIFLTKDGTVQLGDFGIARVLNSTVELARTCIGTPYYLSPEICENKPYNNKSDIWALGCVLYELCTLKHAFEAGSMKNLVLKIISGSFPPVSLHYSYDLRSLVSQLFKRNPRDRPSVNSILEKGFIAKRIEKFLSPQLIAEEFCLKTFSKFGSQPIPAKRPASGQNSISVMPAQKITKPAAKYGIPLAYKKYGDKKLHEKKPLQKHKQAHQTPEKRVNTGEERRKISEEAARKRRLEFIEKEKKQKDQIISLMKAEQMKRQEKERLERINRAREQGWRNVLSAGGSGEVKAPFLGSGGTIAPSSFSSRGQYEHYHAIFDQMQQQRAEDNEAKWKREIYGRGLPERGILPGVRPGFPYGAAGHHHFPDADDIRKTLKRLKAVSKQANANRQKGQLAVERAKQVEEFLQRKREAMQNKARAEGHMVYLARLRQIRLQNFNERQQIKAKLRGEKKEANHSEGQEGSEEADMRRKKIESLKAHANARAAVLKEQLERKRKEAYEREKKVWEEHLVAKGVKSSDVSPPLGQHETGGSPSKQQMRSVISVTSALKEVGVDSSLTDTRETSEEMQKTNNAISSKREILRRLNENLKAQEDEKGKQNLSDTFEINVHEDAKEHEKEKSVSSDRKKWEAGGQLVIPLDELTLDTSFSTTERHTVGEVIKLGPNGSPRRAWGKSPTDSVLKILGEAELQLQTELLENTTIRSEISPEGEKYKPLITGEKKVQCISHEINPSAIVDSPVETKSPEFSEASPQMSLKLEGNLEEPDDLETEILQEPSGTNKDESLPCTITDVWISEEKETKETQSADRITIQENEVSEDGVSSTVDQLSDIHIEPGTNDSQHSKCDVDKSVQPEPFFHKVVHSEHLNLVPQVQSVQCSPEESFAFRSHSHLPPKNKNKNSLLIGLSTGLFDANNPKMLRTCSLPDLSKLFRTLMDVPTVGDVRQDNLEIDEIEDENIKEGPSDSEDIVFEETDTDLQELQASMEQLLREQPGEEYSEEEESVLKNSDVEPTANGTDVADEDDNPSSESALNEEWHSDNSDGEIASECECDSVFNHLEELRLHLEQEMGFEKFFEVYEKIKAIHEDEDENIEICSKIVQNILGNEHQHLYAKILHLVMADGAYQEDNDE

[13] = biological target: T5, Serine/threonine-protein kinase Nek1 (Homo sapiens); conditions: at 1 µM
[14] = biological target: T6, Serine/threonine-protein kinase Nek2 (Homo sapiens) (UniProt P51955); conditions: at 0.1 µM
T6 sequence (whole entry): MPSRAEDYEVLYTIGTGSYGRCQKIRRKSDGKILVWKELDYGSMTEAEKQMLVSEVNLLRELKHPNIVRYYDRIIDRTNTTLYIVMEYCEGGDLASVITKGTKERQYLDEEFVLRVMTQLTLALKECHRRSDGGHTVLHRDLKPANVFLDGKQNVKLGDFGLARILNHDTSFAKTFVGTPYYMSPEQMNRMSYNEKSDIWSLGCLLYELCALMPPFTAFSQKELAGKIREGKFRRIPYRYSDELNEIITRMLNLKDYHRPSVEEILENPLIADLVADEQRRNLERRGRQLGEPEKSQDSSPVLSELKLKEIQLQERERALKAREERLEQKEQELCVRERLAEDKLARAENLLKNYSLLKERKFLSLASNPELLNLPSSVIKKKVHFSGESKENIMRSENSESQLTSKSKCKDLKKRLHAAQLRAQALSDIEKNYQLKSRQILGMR

[15] = biological target: T6, Serine/threonine-protein kinase Nek2 (Homo sapiens); conditions: at 1 µM
[16] = biological target: Serine/threonine-protein kinase Nek6 (Homo sapiens) (UniProt Q9HC98); conditions: at 0.1 µM
[17] = biological target: Serine/threonine-protein kinase Nek6 (Homo sapiens) (UniProt Q9HC98); conditions: at 1 µM
[18] = biological target: Serine/threonine-protein kinase Nek7 (Homo sapiens) (UniProt Q8TDX7); conditions: at 0.1 µM
[19] = biological target: Serine/threonine-protein kinase Nek7 (Homo sapiens) (UniProt Q8TDX7); conditions: at 1 µM
[20] = biological target: T7, Serine/threonine-protein kinase Nek9 (Homo sapiens) (UniProt Q8TD19); conditions: at 0.1 µM;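 also: reported value is the mean percent inhibition of NEK9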
T7 sequence (whole entry): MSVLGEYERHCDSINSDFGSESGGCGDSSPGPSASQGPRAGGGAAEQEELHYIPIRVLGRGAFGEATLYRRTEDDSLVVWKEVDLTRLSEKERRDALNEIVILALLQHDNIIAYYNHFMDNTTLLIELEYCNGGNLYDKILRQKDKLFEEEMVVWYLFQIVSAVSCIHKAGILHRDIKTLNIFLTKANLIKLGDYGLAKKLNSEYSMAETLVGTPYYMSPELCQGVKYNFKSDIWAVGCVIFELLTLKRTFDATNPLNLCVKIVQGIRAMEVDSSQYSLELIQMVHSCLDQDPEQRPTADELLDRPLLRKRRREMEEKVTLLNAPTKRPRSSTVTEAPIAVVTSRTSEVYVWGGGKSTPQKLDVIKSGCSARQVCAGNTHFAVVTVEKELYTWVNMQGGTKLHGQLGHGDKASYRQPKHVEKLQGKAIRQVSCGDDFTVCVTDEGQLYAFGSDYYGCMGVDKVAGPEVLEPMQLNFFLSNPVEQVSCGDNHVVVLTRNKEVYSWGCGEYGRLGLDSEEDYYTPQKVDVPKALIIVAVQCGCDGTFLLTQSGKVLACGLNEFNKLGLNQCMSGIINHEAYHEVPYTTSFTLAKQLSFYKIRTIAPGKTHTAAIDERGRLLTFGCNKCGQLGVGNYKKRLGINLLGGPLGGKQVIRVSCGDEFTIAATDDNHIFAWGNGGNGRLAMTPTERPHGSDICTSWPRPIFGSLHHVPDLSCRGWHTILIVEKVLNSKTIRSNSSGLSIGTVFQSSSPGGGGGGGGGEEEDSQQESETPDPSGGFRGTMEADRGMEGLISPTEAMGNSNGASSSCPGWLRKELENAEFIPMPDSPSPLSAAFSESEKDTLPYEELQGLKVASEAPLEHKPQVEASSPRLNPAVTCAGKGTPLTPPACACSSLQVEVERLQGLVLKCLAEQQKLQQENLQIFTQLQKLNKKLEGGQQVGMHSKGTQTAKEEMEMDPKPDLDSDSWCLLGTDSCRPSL

Serine/threonine-protein kinase Nek7 (Homo sapiens), sequence (Q8TDX7 whole entry, looked up): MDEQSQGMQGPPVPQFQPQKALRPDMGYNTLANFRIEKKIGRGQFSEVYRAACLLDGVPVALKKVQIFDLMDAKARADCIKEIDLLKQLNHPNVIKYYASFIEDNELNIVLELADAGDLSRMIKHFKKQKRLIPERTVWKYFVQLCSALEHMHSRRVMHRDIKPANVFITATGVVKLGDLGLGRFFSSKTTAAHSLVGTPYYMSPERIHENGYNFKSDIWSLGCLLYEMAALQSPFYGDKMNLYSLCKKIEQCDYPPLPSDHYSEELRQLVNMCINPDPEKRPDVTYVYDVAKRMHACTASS
Casein kinase II subunit alpha (Homo sapiens), sequence (P68400 whole entry, looked up): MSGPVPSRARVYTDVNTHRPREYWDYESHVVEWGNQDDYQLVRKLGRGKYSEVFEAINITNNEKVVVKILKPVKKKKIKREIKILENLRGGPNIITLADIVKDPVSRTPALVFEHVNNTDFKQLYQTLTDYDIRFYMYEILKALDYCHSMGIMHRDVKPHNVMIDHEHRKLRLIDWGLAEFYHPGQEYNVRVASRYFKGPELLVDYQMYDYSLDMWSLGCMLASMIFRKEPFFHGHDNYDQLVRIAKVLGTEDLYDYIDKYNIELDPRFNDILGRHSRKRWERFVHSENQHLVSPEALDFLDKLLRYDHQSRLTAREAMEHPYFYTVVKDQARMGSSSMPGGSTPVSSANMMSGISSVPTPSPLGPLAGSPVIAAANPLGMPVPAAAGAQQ
Serine/threonine-protein kinase Nek6 (Homo sapiens), sequence (Q9HC98 whole entry): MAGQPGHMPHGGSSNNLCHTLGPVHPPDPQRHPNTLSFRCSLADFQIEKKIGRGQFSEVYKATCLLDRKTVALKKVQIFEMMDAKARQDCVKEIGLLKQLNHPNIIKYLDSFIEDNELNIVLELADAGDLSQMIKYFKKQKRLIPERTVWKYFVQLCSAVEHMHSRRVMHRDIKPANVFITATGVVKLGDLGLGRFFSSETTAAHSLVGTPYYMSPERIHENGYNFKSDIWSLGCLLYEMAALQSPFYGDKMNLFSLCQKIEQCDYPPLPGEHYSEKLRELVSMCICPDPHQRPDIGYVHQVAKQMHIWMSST
Sphingosine kinase 1 (Homo sapiens), sequence (Q9NYA1 whole entry): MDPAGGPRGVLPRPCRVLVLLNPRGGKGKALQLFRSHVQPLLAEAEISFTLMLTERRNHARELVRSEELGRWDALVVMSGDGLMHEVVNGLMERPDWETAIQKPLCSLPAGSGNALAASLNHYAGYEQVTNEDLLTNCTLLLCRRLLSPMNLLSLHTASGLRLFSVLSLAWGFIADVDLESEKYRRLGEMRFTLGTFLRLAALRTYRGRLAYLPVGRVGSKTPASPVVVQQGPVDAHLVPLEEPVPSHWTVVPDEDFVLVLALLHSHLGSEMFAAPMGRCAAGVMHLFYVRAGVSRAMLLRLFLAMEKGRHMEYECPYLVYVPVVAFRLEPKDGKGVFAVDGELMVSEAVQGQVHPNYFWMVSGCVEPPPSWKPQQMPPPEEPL

Compound	inhibition [1] [%]	inhibition [2] [%]	inhibition [3] [%]	inhibition [4] [%]	inhibition [5] [%]	inhibition [6] [%]	inhibition [7] [%]	inhibition [8] [%]	inhibition [9] [%]	inhibition [10] [%]	inhibition [11] [%]	inhibition [12] [%]	inhibition [13] [%]	inhibition [14] [%]	inhibition [15] [%]	inhibition [16] [%]	inhibition [17] [%]	inhibition [18] [%]	inhibition [19] [%]	inhibition [20] [%]
O=C(Nc1ccc(Oc2ccc3[nH]c(NC(=O)c4ccco4)nc3c2)cc1)Nc1cc(C(F)(F)F)ccc1F	6.73	0.7	-0.32	0.08	-0.44	0.68	5.25	-0.61	-1.89	-0.79	-0.41	0.66	0.27	0.32	0.28	-0.01	-0.32	0.83	0.99	-0.1
Nc1nccc(-c2c(-c3ccc(F)cc3)nn3cc(C(F)(F)F)ccc23)n1	11.1	-0.68	0	15.6	2.55	-2.07	-2.01	1.03	0.86	1.65	0.39	-0.26	-0.62	0	1.3	0.29	-2.61	-1.44	0.7	0.57
